Several values for one entry are separate records, joined by “and”; a condition that tells them apart may be missing. Identical values can stand only once. This is part of a sample that, as a whole, favours compounds with a hit. Of some 79,000 tested, about 15% had one in any assay. The source holds several records for some structures; these can differ, active in one and inactive in another. Activity calls are given as the source filed them. Rule as the data show it: active = growth inhibition above about 70%; inactive = the rest.
Tests used:
[1] = NCI Yeast Anticancer Drug Screen. Data for the rad50 strain (AID 155);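 also: 0% = growth of vehicle-only cultures of the same strain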; conditions: S. cerevisiae rad50 strain growth inhibition; at 50.0 µM; stronger effect = higher value
How it was run: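 Growth of the mutant yeast was measured after compound exposure and referenced to vehicle-treated cultures.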

[2] = NCI Yeast Anticancer Drug Screen. Data for the mec2-1 strain (AID 157); conditions: S. cerevisiae mec2-1 strain, at 50.0 µM, stronger effect = higher value
How it was run: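 Test agents were screened against the mec2-1 yeast strain, with defined DNA repair or cell cycle alteration. Growth was scored as inhibition against vehicle-only controls.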

[3] = NCI Yeast Anticancer Drug Screen. Data for the sgs1 mgt1 strain (AID 161);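 also: 0% = growth of cultures given vehicle only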; conditions: S. cerevisiae sgs1 mgt1 strain, at 50.0 µM, stronger effect = higher value
How it was run: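 Genetically altered yeast, compound exposure, growth inhibition relative to vehicle.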

[4] = NCI Yeast Anticancer Drug Screen. Data for the cln2 rad14 strain (AID 165);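 also: 0% = growth equal to vehicle treated cultures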; conditions: S. cerevisiae cln2 rad14 strain, at 50.0 µM, stronger effect = higher value
How it was run: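 Growth of compound-exposed yeast (cln2 rad14 genotype) measured and expressed as inhibition relative to vehicle.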

[5] = NCI Yeast Anticancer Drug Screen. Data for the bub3 strain (AID 167); conditions: S. cerevisiae bub3 mutant strain, at 50.0 µM, stronger effect = higher value
How it was run: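 Whole-cell yeast assay. The mutant strain was incubated with compounds, and growth inhibition was determined by comparison with vehicle-treated cells.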

[6] = NCI Yeast Anticancer Drug Screen. Data for the mlh1 rad18 strain (AID 175); conditions: S. cerevisiae mlh1 rad18 strain growth inhibition; at 50.0 µM; stronger effect = higher value
How it was run: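 In this whole-cell yeast screen, a strain with altered DNA damage repair is challenged with compound, and its growth is measured against matched vehicle-treated controls.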

Measured: growth inhibition

CC(C)(C)CC(C)(C)c1ccc(O)c(SSc2cc(C(C)(C)CC(C)(C)C)ccc2O)c1
inactive: [1] 4.95% and 11.8% | [2] -16.1% and 4.4% | [3] 7.7% and -8.55% | [4] 13.2% and -17.5% | [5] 11.5% and 0.5% | [6] 6.65% and 24.1%

CC(=O)OCC1OC(n2c(-c3ccccc3)cc(-c3ccccc3)c(C#N)c2=O)C(OC(C)=O)C(OC(C)=O)C1OC(C)=O (stereo not drawn)
inactive: [1] -14.3% and -1.45% | [2] -3.7% and 6.6% | [3] 1.8% and 3.45% | [4] 23.6% and 0.7% | [5] 5.4% and 3.9% | [6] 16% and -2.25%

CCOC(=O)C(N)Cc1ccc(O)cc1 (stereo not drawn)
inactive: [1] 16% and 0.4% | [2] 8.05% and 6.55% | [3] -0.85% and -11.8% | [4] 6.25% and -19.6% | [5] 10.7% and 1.75% | [6] 23.4% and -1.7%

Cc1ccc(N=Nc2c(O)ccc3cc(S(=O)(=O)O)ccc23)cc1
inactive: [1] 50.9% and 4.8% | [2] -15.5% and -2.8% | [3] 9.8% and 5.85% | [4] -6.85% and -6.7% | [5] -32.6% and 8.05% | [6] 22.8% and 9.35%

COc1ccc2[nH]ccc(=O)c2c1
inactive: [1] -28.1% and 8.75% | [2] -24.3% and -0.05% | [3] -47.5% and 12.3% | [4] -4.25% and -5.6% | [5] -43% and -3.7% | [6] -18.7% and 5.95%

COC1C(OC(C)=O)CC(=O)OC(C)C/C=C/C=C\C(O)C(C)CC(CC=O)C1OC1OC(C)C(OC2CC(C)(O)C(OC(=O)CC(C)C)C(C)O2)C(N(C)C)C1O (stereo not drawn)
inactive: [1] -0.2% and -2.9% | [2] -10.4% and -25.7% | [3] -22.6% and -34% | [4] -4.95% and 4.75% | [5] -27.1% and -30.9% | [6] -2% and -6.85%

Oc1ccc2ccccc2c1CNCc1c(O)ccc2ccccc12
inactive: [1] -1.45% and 2.85% | [2] -7.9% and -34.8% | [3] 6% and 1.7% | [4] -23.4% and -2.4% | [5] 26.5% and -20.8% | [6] -8.15% and -9.85%

CCOC(=O)C(N)CCSC (stereo not drawn)
inactive: [1] -22.8% and -14.2% | [2] -14.3% and -7.65% | [3] -13.8% and -1% | [4] -39.4% and -16.6% | [5] -13.3% and -8.95% | [6] -5.05% and -17.5%

CC(=O)OCC(OC(C)=O)C(OC(C)=O)C(OC(C)=O)C(C=NN(C(C)=O)S(=O)(=O)c1ccc(/C=C2\NC(=O)NC2=O)cc1)OC(C)=O (stereo not drawn)
inactive: [1] 2.7% and 15.3% | [2] 13.4% and 0.65% | [3] 26.6% and 11.7% | [4] 24.1% and 30.6% | [5] -5.25% and 7.15% | [6] 25.8% and 18.2%

C/C=C/C=C/c1cc2cc3c(c(O)c2c(=O)[nH]1)C1(CC3)C(O)=c2c(=O)c3c(=O)cc(OC)c(=O)c=3c(=O)c2=C1O (stereo not drawn)
active: [1] 86.8% and 80.7% | [2] 89.8% and 74.3% | [3] 88.7% and 75.2% | [5] 83% and 80.5% | [6] 78.6%
81.8% (active) and 60% (inactive): [4]

O=C(Nc1ccccc1)C1CCCCC1CO (stereo not drawn)
inactive: [1] 18.9% and 7.15% | [2] 5.95% and 17.4% | [3] 9.95% and 22.1% | [4] 7% and 7.1% | [5] 2.65% and -6.15% | [6] 5.95% and 31.8%

C[n+]1cccc2ccccc21
inactive: [1] -17.1% and -14% | [2] -11.8% and -2.1% | [3] -40.5% and -8.3% | [4] -10.7% and -59% | [5] 11.5% and 6.7% | [6] -11.6% and -4.15%

OC1COCOC1C1OCOCC1O (stereo not drawn)
inactive: [1] 11.2% and -5.6% | [2] -2.7% and -8.35% | [3] 2.3% and 19.4% | [4] -18.2% and -29% | [5] -1.9% and -4.2% | [6] -5.6% and -0.85%

Oc1ccccc1CNCc1ccccc1O
inactive: [1] -6.65% and -16.2% | [2] -13.5% and -2.7% | [3] -5.5% and -33% | [4] 23.8% and -28.1% | [5] 0.5% and -28.2% | [6] -1.05% and 3.55%

CCC(N)C(=O)O (stereo not drawn)
inactive: [1] -0.4% and 5.25% | [2] -31.6% and 6.85% | [3] 1.75% and -11.3% | [4] 8.55% and 9.4% | [5] -9.75% and -14.9% | [6] -10.8% and -0.8%

O=c1[nH]c(F)nc2c1ncn2C1OC(CO)C(O)C1O (stereo not drawn)
inactive: [1] -9.5% and -20.3% | [2] -5% and -12.8% | [3] -5.7% and -20.9% | [4] -16.4% and 8.4% | [5] 8.75% and -10.6% | [6] -21.2% and 6%

CC(O)(c1cccc(Cl)c1)C(c1ccccc1)c1ccccn1 (stereo not drawn)
46.8% (inactive) and 97.4% (active): [5]
active: [1] 82.6% and 97.7% | [2] 79.2% and 97.9% | [3] 95% and 97.8% | [6] 79.7% and 97%
19.8% (inactive) and 92.2% (active): [4]

COC1OC(COC(=O)c2ccc([N+](=O)[O-])cc2)C2OC12 (stereo not drawn)
inactive: [1] 7.6% and -6.95% | [2] -7.95% and -1% | [3] 8.7% and 1.4% | [4] 17.2% and 28.4% | [5] 27.2% and -2.85% | [6] 7.95% and 8.15%

Source: PubChem BioAssay (NCI)
